# The full list was thinned out, with the strongest signals kept by preference.
# B1: CGL (Crenomytilus grayanus), H2FH31 (protein)
# chain: MTTFLIKHKASGKFLHPYGGSSNPANNTKLVLHSDIHERMYFQFDVVDERWGYIKHVASGKIVHPYGGQANPPNETNMVLHQDRHDRALFAMDFFNDNIMHKGGKYIHPKGGSPNPPNNTETVIHGDKHAAMEFIFVSPKNKDKRVLVYA
# Columns and labels:
# Experiment in all cases: glycan array binding signal (z-score within array); higher = stronger binding
# Details in all cases: glycan notation: IUPAC condensed, linker removed
# [1] = target: Fuc(a1-2)Gal(b1-3)GlcNAc(b1-2)Man(a1-3)[Fuc(a1-2)Gal(b1-3)GlcNAc(b1-2)Man(a1-6)]Man(b1-4)GlcNAc(b1-4)GlcNAc
# Summary of the method: (§1)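 From the Consortium for Functional Glycomics database, 3228 arrays were curated, keeping only those whose protein sequence was available. Binding is given as a within-array Z-score averaged across arrays sharing a protein sequence and across linkers. Negative Z-scores can be read as non-binding.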
# [2] = target: Fuc(a1-2)Gal(b1-3)GlcNAc(b1-3)[Gal(b1-4)GlcNAc(b1-6)]Gal(b1-4)Glc
# Summary of the method: as §1
# [3] = target: Fuc(a1-2)Gal(b1-3)[Fuc(a1-4)]GlcNAc
# Summary of the method: as §1
# [4] = target: Fuc(a1-2)Gal(b1-4)GlcNAc(b1-3)Gal(b1-4)GlcNAc(b1-2)Man(a1-3)[Fuc(a1-2)Gal(b1-4)GlcNAc(b1-3)Gal(b1-4)GlcNAc(b1-2)Man(a1-6)]Man(b1-4)GlcNAc(b1-4)GlcNAc
# Summary of the method: as §1
# [5] = target: Fuc(a1-2)Gal(b1-4)GlcNAc(b1-3)[Fuc(a1-2)Gal(b1-4)GlcNAc(b1-6)]GalNAc
# Summary of the method: as §1
# [6] = target: Fuc(a1-2)[Gal(a1-3)]Gal(b1-4)GlcNAc
# Summary of the method: as §1
# [7] = target: Fuc(a1-2)[Gal(a1-4)]Gal(b1-4)GlcNAc
# Summary of the method: as §1
# [8] = target: Fuc(a1-2)[GalNAc(a1-3)]Gal
# Summary of the method: as §1
# [9] = target: Fuc(a1-2)[GalNAc(a1-3)]Gal(b1-4)GlcNAc(b1-2)Man(a1-3)[Fuc(a1-2)[GalNAc(a1-3)]Gal(b1-4)GlcNAc(b1-2)Man(a1-6)]Man(b1-4)GlcNAc(b1-4)[Fuc(a1-6)]GlcNAc
# Summary of the method: as §1
# [10] = target: Fuc(a1-2)[GalNAc(a1-3)]Gal(b1-4)GlcNAc(b1-6)GalNAc
# Summary of the method: as §1
# [11] = target: Fuc(a1-2)[GalNAc(a1-3)]Gal(b1-4)[Fuc(a1-3)]GlcNAc(b1-3)GalNAc
# Summary of the method: as §1
# [12] = target: Fuc(a1-3)[Gal(b1-4)]GlcNAc6S
# Summary of the method: as §1
# [13] = target: Gal(a1-3)Gal(b1-4)GlcNAc(b1-2)Man
# Summary of the method: as §1
# [14] = target: Gal(a1-3)Gal(b1-4)GlcNAc(b1-2)Man(a1-3)[Gal(a1-3)Gal(b1-4)GlcNAc(b1-2)Man(a1-6)]Man(b1-4)GlcNAc(b1-4)GlcNAc
# Summary of the method: as §1
# [15] = target: Gal(a1-3)Gal(b1-4)GlcNAc(b1-3)GalNAc
# Summary of the method: as §1
# [16] = target: Gal(a1-3)[Gal(a1-4)]Gal(b1-4)GlcNAc
# Summary of the method: as §1
# [17] = target: Gal(a1-4)Gal(b1-3)GlcNAc(b1-2)Man(a1-3)[Gal(a1-4)Gal(b1-3)GlcNAc(b1-2)Man(a1-6)]Man(b1-4)GlcNAc(b1-4)GlcNAc
# Summary of the method: as §1
# Gal(a1-4)Gal(b1-4)GlcNAc = target: Gal(a1-4)Gal(b1-4)GlcNAc
# Summary of the method: as §1
# [18] = target: Gal(a1-4)Gal(b1-4)GlcNAc(b1-2)Man(a1-3)[Gal(a1-4)Gal(b1-4)GlcNAc(b1-2)Man(a1-6)]Man(b1-4)GlcNAc(b1-4)GlcNAc
# Summary of the method: as §1
# [19] = target: Gal(a1-4)Gal(b1-4)GlcNAc(b1-3)Gal(b1-4)Glc
# Summary of the method: as §1
# Gal(b1-3)Gal(b1-4)GlcNAc = target: Gal(b1-3)Gal(b1-4)GlcNAc
# Summary of the method: as §1
# [20] = target: Gal(b1-3)GalNAc(a1-3)[Fuc(a1-2)]Gal(b1-4)Glc
# Summary of the method: as §1
# [21] = target: Gal(b1-3)GalNAc(a1-3)[Fuc(a1-2)]Gal(b1-4)GlcNAc
# Summary of the method: as §1
# [22] = target: Gal(b1-3)GlcNAc(a1-3)Gal(b1-4)GlcNAc
# Summary of the method: as §1
# [23] = target: Gal(b1-3)GlcNAc(a1-6)Gal(b1-4)GlcNAc
# Summary of the method: as §1
# [24] = target: Gal(b1-3)GlcNAc(b1-2)[Gal(b1-3)GlcNAc(b1-6)]Man(a1-6)[Gal(b1-3)GlcNAc(b1-2)Man(a1-3)]Man(b1-4)GlcNAc(b1-4)GlcNAc
# Summary of the method: as §1
# [25] = target: Gal(b1-3)GlcNAc(b1-6)Gal(b1-4)GlcNAc
# Summary of the method: as §1
# [26] = target: Gal(b1-3)[Neu5Ac(a2-6)]GalNAc
# Summary of the method: as §1
# Gal(b1-4)GlcNAc(b1-2)Man = target: Gal(b1-4)GlcNAc(b1-2)Man
# Summary of the method: as §1
# [27] = target: Gal(b1-4)GlcNAc(b1-2)[Gal(b1-4)GlcNAc(b1-4)]Man(a1-3)[Gal(b1-4)GlcNAc(b1-2)[Gal(b1-4)GlcNAc(b1-6)]Man(a1-6)]Man(b1-4)GlcNAc(b1-4)GlcNAc
# Summary of the method: as §1
# [28] = target: Gal(b1-4)GlcNAc(b1-3)Gal(b1-4)GlcNAc(b1-3)Gal(b1-4)GlcNAc(b1-2)[Gal(b1-4)GlcNAc(b1-3)Gal(b1-4)GlcNAc(b1-3)Gal(b1-4)GlcNAc(b1-6)]Man(a1-6)[Gal(b1-4)GlcNAc(b1-3)Gal(b1-4)GlcNAc(b1-3)Gal(b1-4)GlcNAc(b1-2)Man(a1-3)]Man(b1-4)GlcNAc(b1-4)[Fuc(a1-6)]GlcNAc
# Summary of the method: as §1
# [29] = target: Gal(b1-4)GlcNAc(b1-3)Gal(b1-4)GlcNAc(b1-3)Gal(b1-4)GlcNAc(b1-3)Gal(b1-4)GlcNAc(b1-3)Gal(b1-4)GlcNAc(b1-2)Man(a1-3)[Gal(b1-4)GlcNAc(b1-3)Gal(b1-4)GlcNAc(b1-3)Gal(b1-4)GlcNAc(b1-3)Gal(b1-4)GlcNAc(b1-3)Gal(b1-4)GlcNAc(b1-2)Man(a1-6)]Man(b1-4)GlcNAc(b1-4)GlcNAc
# Summary of the method: as §1
# [30] = target: Gal(b1-4)GlcNAc(b1-3)Gal(b1-4)GlcNAc(b1-3)Gal(b1-4)GlcNAc(b1-3)Gal(b1-4)GlcNAc(b1-3)Gal(b1-4)GlcNAc(b1-2)[Gal(b1-4)GlcNAc(b1-3)Gal(b1-4)GlcNAc(b1-3)Gal(b1-4)GlcNAc(b1-3)Gal(b1-4)GlcNAc(b1-3)Gal(b1-4)GlcNAc(b1-6)]Man(a1-6)[Gal(b1-4)GlcNAc(b1-3)Gal(b1-4)GlcNAc(b1-3)Gal(b1-4)GlcNAc(b1-3)Gal(b1-4)GlcNAc(b1-3)Gal(b1-4)GlcNAc(b1-2)Man(a1-3)]Man(b1-4)GlcNAc(b1-4)[Fuc(a1-6)]GlcNAc
# Summary of the method: as §1
# Gal6S(b1-4)Glc = target: Gal6S(b1-4)Glc
# Summary of the method: as §1
# [31] = target: GalNAc(b1-3)Gal(a1-4)Gal(b1-4)GlcNAc(b1-3)Gal(b1-4)Glc
# Summary of the method: as §1
# GalNAc6S(b1-4)GlcNAc = target: GalNAc6S(b1-4)GlcNAc
# Summary of the method: as §1
# [32] = target: GlcA3S(b1-3)Gal(b1-4)GlcNAc(b1-3)Gal(b1-4)Glc
# Summary of the method: as §1
# [33] = target: GlcNAc(a1-6)Gal(b1-4)GlcNAc
# Summary of the method: as §1
# [34] = target: GlcNAc(b1-2)[GlcNAc(b1-4)]Man(a1-3)[GlcNAc(b1-4)][GlcNAc(b1-2)Man(a1-6)]Man(b1-4)GlcNAc(b1-4)GlcNAc
# Summary of the method: as §1
# GlcNAc(b1-3)Fuc = target: GlcNAc(b1-3)Fuc
# Summary of the method: as §1
# [35] = target: GlcNAc(b1-3)Gal(b1-4)GlcNAc(b1-3)Gal(b1-4)GlcNAc(b1-3)Gal(b1-4)GlcNAc(b1-3)Gal(b1-4)GlcNAc(b1-2)Man(a1-3)[GlcNAc(b1-3)Gal(b1-4)GlcNAc(b1-3)Gal(b1-4)GlcNAc(b1-3)Gal(b1-4)GlcNAc(b1-3)Gal(b1-4)GlcNAc(b1-2)Man(a1-6)]Man(b1-4)GlcNAc(b1-4)[Fuc(a1-6)]GlcNAc
# Summary of the method: as §1
# [36] = target: GlcNAc(b1-3)[GlcNAc(b1-4)][GlcNAc(b1-6)]GlcNAc
# Summary of the method: as §1
# [37] = target: Neu5Ac(a2-3)Gal(b1-3)GlcNAc(b1-2)Man(a1-3)[Neu5Ac(a2-3)Gal(b1-3)GlcNAc(b1-2)Man(a1-6)]Man(b1-4)GlcNAc(b1-4)GlcNAc
# Summary of the method: as §1
# [38] = target: Neu5Ac(a2-3)Gal(b1-3)GlcNAc(b1-3)GalNAc
# Summary of the method: as §1
# [39] = target: Neu5Ac(a2-3)Gal(b1-4)GlcNAc(b1-2)[Neu5Ac(a2-3)Gal(b1-4)GlcNAc(b1-4)]Man(a1-3)[GlcNAc(b1-4)][Neu5Ac(a2-3)Gal(b1-4)GlcNAc(b1-2)[Neu5Ac(a2-3)Gal(b1-4)GlcNAc(b1-6)]Man(a1-6)]Man(b1-4)GlcNAc(b1-4)GlcNAc
# Summary of the method: as §1
# [40] = target: Neu5Ac(a2-3)Gal(b1-4)GlcNAc(b1-3)[Neu5Ac(a2-3)Gal(b1-4)GlcNAc(b1-6)]GalNAc
# Summary of the method: as §1
# [41] = target: Neu5Ac(a2-3)Gal(b1-4)GlcNAc(b1-6)[Neu5Ac(a2-3)Gal(b1-3)]GalNAc
# Summary of the method: as §1
# [42] = target: Neu5Ac(a2-3)Gal(b1-4)GlcNAc6S
# Summary of the method: as §1
# [43] = target: Neu5Ac(a2-6)Gal(b1-4)GlcNAc(b1-2)Man(a1-6)[Man(a1-3)]Man(b1-4)GlcNAc(b1-4)GlcNAc
# Summary of the method: as §1
# [44] = target: Neu5Ac(a2-8)Neu5Ac(a2-3)[GalNAc(b1-4)]Gal(b1-4)Glc
# Summary of the method: as §1
binder,measurement,setting,value
B1,glycan array binding signal (z-score),[1],-0.195
same,glycan array binding signal (z-score),[2],-0.054
same,glycan array binding signal (z-score),[3],-0.372
same,glycan array binding signal (z-score),[4],0.855
same,glycan array binding signal (z-score),[5],-0.067
same,glycan array binding signal (z-score),[6],-0.063
same,glycan array binding signal (z-score),[7],4.38
same,glycan array binding signal (z-score),[8],-0.106
same,glycan array binding signal (z-score),[9],-0.23
same,glycan array binding signal (z-score),[10],-0.096
same,glycan array binding signal (z-score),[11],-0.217
same,glycan array binding signal (z-score),[12],-0.324
same,glycan array binding signal (z-score),[13],1.69
same,glycan array binding signal (z-score),[14],5.84
same,glycan array binding signal (z-score),[15],3.54
same,glycan array binding signal (z-score),[16],3.32
same,glycan array binding signal (z-score),[17],4.07
same,glycan array binding signal (z-score),Gal(a1-4)Gal(b1-4)GlcNAc,3.63
same,glycan array binding signal (z-score),[18],8.66
same,glycan array binding signal (z-score),[19],4.55
same,glycan array binding signal (z-score),Gal(b1-3)Gal(b1-4)GlcNAc,-0.077
same,glycan array binding signal (z-score),[20],-0.352
same,glycan array binding signal (z-score),[21],-0.341
same,glycan array binding signal (z-score),[22],0.396
same,glycan array binding signal (z-score),[23],0.803
same,glycan array binding signal (z-score),[24],1.87
same,glycan array binding signal (z-score),[25],0.949
same,glycan array binding signal (z-score),[26],-0.398
same,glycan array binding signal (z-score),Gal(b1-4)GlcNAc(b1-2)Man,-0.334
same,glycan array binding signal (z-score),[27],1.1
same,glycan array binding signal (z-score),[28],3.3
same,glycan array binding signal (z-score),[29],3.18
same,glycan array binding signal (z-score),[30],3.77
same,glycan array binding signal (z-score),Gal6S(b1-4)Glc,-0.407
same,glycan array binding signal (z-score),[31],0.074
same,glycan array binding signal (z-score),GalNAc6S(b1-4)GlcNAc,-0.377
same,glycan array binding signal (z-score),[32],-0.414
same,glycan array binding signal (z-score),[33],-0.356
same,glycan array binding signal (z-score),[34],-0.324
same,glycan array binding signal (z-score),GlcNAc(b1-3)Fuc,-0.323
same,glycan array binding signal (z-score),[35],-0.279
same,glycan array binding signal (z-score),[36],-0.327
same,glycan array binding signal (z-score),[37],-0.382
same,glycan array binding signal (z-score),[38],-0.337
same,glycan array binding signal (z-score),[39],-0.348
same,glycan array binding signal (z-score),[40],-0.248
same,glycan array binding signal (z-score),[41],-0.386
same,glycan array binding signal (z-score),[42],-0.278
same,glycan array binding signal (z-score),[43],-0.418
same,glycan array binding signal (z-score),[44],-0.366

# — the supplement of paper PMC8728848
